# Bioassay records (PubChem)
# Most compounds without a hit are left out; they make up all but 2.9% or so of the library.
# PP1 inh: PP1-alpha phosphatase inhibitors, primary screen, counter-screen for PP5 inhibitor project, biochemical, fluorescence, OMFP substrate, single point; purified PP1alpha; inhibition, % at 6.7 µM; hit rate 0.9% among 320,000; AID 2235, 2010;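 active means inhibition above the mean inhibition of all tested compounds plus 3 SD, computed separately for each screening campaign, cut at about 15% in these data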
# NadD block: inhibitors of S. aureus NadD, primary screen, biochemical, colorimetric, uHTS; Nicotinate-nucleotide adenylyltransferase NadD (Staphylococcus aureus N315); hit rate 0.78% among 360,000; purified NadD enzyme, colorimetric absorbance read-out; inhibition, % at 20 µM; in the data active means inhibition above about 26%
# GRK2 aptamer HTS: compounds blocking aptamer binding on GRK2 – biochemical, human GRK2, bead flow cytometry, HTS, primary screen | Beta-adrenergic receptor kinase 1 (Homo sapiens), P25098 | FAM-aptamer displacement from GRK2 | inhibition of aptamer binding, % at 10 µM | hit rate 0.59% among 330,000;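 active means inhibition of aptamer binding above 40%, roughly 3 SD of noise, on plates passing a quality check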;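 further: median bead fluorescence of bound FAM aptamer so fluorescent compounds give negative values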
# Beta2AR agonist: beta2AR agonists driving receptor internalization, primary screen, cell-based, FAP fluorogen, flow cytometry; Beta-2 adrenergic receptor (Homo sapiens), P07550; Am2.2-beta2AR cells; response, % (no concentration beside the values); hit rate 0.43% among 340,000; AID 504454, 2011;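 active means response above a set limit, near 3 SD of response in nonfluorescent compounds, cut at about 42% in these data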
# Target sequence (P07550 whole entry, looked up): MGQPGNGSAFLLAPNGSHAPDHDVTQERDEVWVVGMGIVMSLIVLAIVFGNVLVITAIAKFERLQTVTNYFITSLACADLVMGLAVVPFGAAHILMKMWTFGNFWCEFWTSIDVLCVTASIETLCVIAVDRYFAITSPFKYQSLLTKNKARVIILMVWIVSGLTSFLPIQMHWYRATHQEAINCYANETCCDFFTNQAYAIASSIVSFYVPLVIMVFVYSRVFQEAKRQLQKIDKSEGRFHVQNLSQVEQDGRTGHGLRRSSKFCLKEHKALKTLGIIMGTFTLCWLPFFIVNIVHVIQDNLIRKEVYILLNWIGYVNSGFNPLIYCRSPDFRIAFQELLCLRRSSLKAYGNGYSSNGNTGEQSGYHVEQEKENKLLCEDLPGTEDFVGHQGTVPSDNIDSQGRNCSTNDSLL
# Exocytosis inh: LAMP-1 surface exposure blockers, TALL-104 cells – cell-based, flow cytometry, MLPCN library, primary screen; inhibition, % at 10 µM; AID 651702, 2012; TALL-104 LAMP-1 surface exposure; cells stimulated with thapsigargin and PMA; hit rate 0.66% among 360,000;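 active means inhibition above about 55%, limit read from the data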
# * marks the source's active call; other numbers are inactive results; . = not tested or not shown.
SMILES,PP1 inh,NadD block,GRK2 aptamer HTS,Beta2AR agonist,Exocytosis inh
N#C/C(=C\c1ccc(OC(=O)c2ccc(Br)s2)cc1)c1nc2ccccc2[nH]1,5,30,0,-17,-4
CCOC(=O)N1C/C(=C\c2ccccc2)C(=O)/C(=C/c2ccccc2)C1,.,-3,.,35,-3
Cc1cc([N+](=O)[O-])nn1Cc1ccc(C(=O)N/N=C/c2ccc(F)cc2)cc1,2,-8,0,-2,3
COc1cccc(NC(=O)Nc2nc(SC(C)(C)C)ns2)c1,17*,-9,3,26,0
Cc1ccc2sc(N(CCCN(C)C)C(=O)c3ccc(S(=O)(=O)N4CCOCC4)cc3)nc2c1C,-1,-7,0,4,9
COc1cccc(C2C(C(=O)c3cc4ccccc4o3)=C(O)C(=O)N2c2cc(C)on2)c1OC (configuration not stated),15*,11,7,1,-5
COCc1nnc(NC(=O)c2ccc(S(=O)(=O)N3CCCc4ccccc43)cc2)o1,17*,11,0,-1,-1
Cc1cc(O)c(C=O)c2c1C(=O)Oc1c(CO)c(O)c3c(c1O2)C(O)OC3=O (configuration not stated),36*,34*,72*,1,-2
O=C(NC1CCN(S(=O)(=O)c2cccc([N+](=O)[O-])c2)CC1)C1CCCCC1,16*,-1,0,-7,-10
O=C1c2sc3nc4ccccc4n3c2C(=O)N1c1ccccc1Cl,2,5,2,46*,1
CCN(CC)Cc1cc(Nc2c3ccccc3nc3c4ccccc4n(C)c23)cc(CN(CC)CC)c1O,.,-2,.,-13,100*
Cc1c2cc(O)c(=O)cc-2oc2cc(O)c(O)cc12,33*,52*,27,-173,-1
Nc1c(S(=O)(=O)c2cccs2)c2nc3ccccc3nc2n1Cc1ccccc1,4,16,0,-1,7
CCC(C)NC(=O)c1c(N)n(/N=C/c2ccccn2)c2nc3ccccc3nc12 (configuration not stated),-1,0,0,17,56*
FC(F)(F)c1ccc(C2[C@H]3CN(Cc4ccc(-c5ccccc5)cc4)[C@H](c4ccccc4)C34CC2(c2cccnc2)C4)cc1 (some centres not stated),3,.,0,.,.
COC(=O)/C(C#N)=C/c1ccc(-c2ccc(S(N)(=O)=O)cc2)o1,-2,-4,0,10,3
CCS(=O)(=O)N1Cc2ccccc2CC1C(=O)Nc1nnc(SCc2c(Cl)cccc2Cl)s1 (configuration not stated),17*,25,1,-4,0
CC1(C)C(=O)OC(C(=O)c2ccc(Cl)cc2)C(C)(C)C1=O (configuration not stated),1,-2,100*,-3,10
O=C(Nc1ccccc1)c1nnsc1S(=O)c1ccc(Cl)cc1 (configuration not stated),2,-1,0,38,60*
C=C(c1ccc2nc(NC(=O)OC)[nH]c2c1)c1cccs1,.,6,.,22,26
CCOC(=O)C[n+]1c(C)sc2ccc(OC)cc21,-2,2,0,7,75*
O=c1oc2ccccc2c(O)c1/C=C1\C=Nc2ccccc21,4,7,0,48*,-3
CC(=O)N1CCCc2cc(S(=O)(=O)Nc3ccccc3C)ccc21,-3,5,8,-4,-15
O=C1C(NS(=O)(=O)c2cccs2)=C(N2CCN(c3cccc(Cl)c3)CC2)C(=O)c2ccccc21,7,30*,0,-2,7
COc1ccc(NC(=O)C(C)N=C2NS(=O)(=O)c3ccccc32)cc1S(N)(=O)=O (configuration not stated),-4,0,1,5,-1
SMILES,PP1 inh,NadD block,GRK2 aptamer HTS,Beta2AR agonist,Exocytosis inh
N#CC1=C(S)N(c2ccc(F)cc2)C2(CCCCC2)NC1=O,-1,-7,2,-2,81*
O=C(CNc1ccccc1)N/N=C/c1ccc2c(c1)OCO2,-1,6,2,0,-2
COc1cc(OC)c(C#N)c(S(=O)(=O)Cc2ccccc2)c1,-2,2,0,-1,-4
COCCCNC(=O)c1ccc2c(=O)n(Cc3ccc4c(c3)OCO4)c(=S)[nH]c2c1,17*,-3,4,1,-2
C/C=C(/C)C(=O)O[C@@H]1[C@H](OC(C)=O)c2c(ccc3ccc(=O)oc23)OC1(C)C,-2,-1,0,-5,61*
Nc1nc2ccc(Cl)cc2cc1C(=O)NCCc1c[nH]c2ccccc12,.,5,.,.,-1
Cc1nn(C(=O)c2nn(C)cc2[N+](=O)[O-])c(C)c1Br,-4,7,1,0,2
N=c1c2ccccc2nc2n1CCCCC2,.,-2,.,.,-9
O=C(Nc1cc(S(=O)(=O)N2CCOCC2)ccc1N1CCCC1)c1ccc2c(c1)S(=O)(=O)c1ccccc1C2=O,14,15,0,8,0
C=CCn1c(=O)/c(=C2/Sc3ccccc3N2CC)s/c1=C1/C(=O)NN=C1C,-4,.,42*,.,.
N=c1n(CC(=O)O)c2ccccc2n1Cc1ccccc1Cl,-5,3,1,3,-2
C#CCOCCOCCOCCNc1nc(N2CCN(C(=O)Cn3cc(CCCCN)nn3)CC2)nc(N2CCN(C(=O)[C@H](CCCCN)n3cc(CCCC)nn3)CC2)n1,2,-6,0,-2,-2
COC(=O)c1cc(NC(=O)CN(C)C2CCS(=O)(=O)C2)cc(C(=O)OC)c1 (configuration not stated),.,-1,2,11,12
O=C1NC(=O)/C(=C/c2ccc(-c3cc(C(=O)O)ccc3Cl)o2)S1,3,6,14,-3,-2
COc1ccc(/C=N/NC(=S)NCCc2ccccc2)cc1,-1,0,3,6,64*
CCCC(=O)NC(c1ccccc1OC)c1ccc2cccnc2c1O (configuration not stated),-3,8,7,9,-1
OCCC1CN(Cc2cccc(-n3cccn3)c2)CCN1Cc1ccccc1 (configuration not stated),-3,-2,5,-11,1
COc1ccc(C(C(=O)NCc2ccccc2)N(Cc2ccco2)C(=O)c2snc(C(N)=O)c2N)cc1OC (configuration not stated),0,-5,3,10,56*
Cc1cc(/C=N/NC(=O)Cn2c3ccccc3c(=O)c3ccccc32)c(C)n1-c1ccc(Cl)cc1,.,49*,.,15,-2
